Rows were chosen to be rich in hits. Some 21% of all compounds tested hit in one or more screens of this group.
NS1 inh: influenza NS1 inhibition | hit rate 0.4% among 270,000 | Potency, µM (doses to about 46.1 µM), without a hit: at the highest dose activity, positive = more growth; calls by dose curve; further: potency means the concentration at half of the fitted maximal effect; actives are rising curves; nearly all actives have a fitted effect of over 50% in size
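In this qHTS, NS1 from influenza A is expressed in budding yeast, where it slows growth. Cells are switched from glucose to 2% galactose medium (pH 6.0, -URA), treated with compound, and growth recovery is read at OD600.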
Cycloheximide cs: counter-screen for Shiga toxin inhibitors: cycloheximide protein synthesis inhibition; cell reporter, cycloheximide protein synthesis inhibition counterscreen; max response, %; hit rate 12% among 300,000; AID 2314; in the data active means max response mostly above about 13%, no sharp cut-off; inactive means mostly below about 14%; further: read at 38.3 µM for the half of the compounds with a filed dose; 0% is about no effect
Pf growth 96h: inhibits malaria parasite growth, 96 h. P. falciparum luciferase reporter growth, 96 h. Potency, µM (titrated, usually from 28.7 µM), for the others: at the highest dose activity change, negative = inhibition, most hits filed as inhibitors. hit rate 6.9% among 320,000; further: potency means the concentration at half of the fitted maximal effect; on the % scale 0 is the no-effect control and ±100 the full control effect
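Erythrocytes infected with luciferase-expressing P. falciparum were dispensed at 2% hematocrit and 0.05% parasitemia (final), then incubated with compounds 96 hours at 37 C in 5% CO2. Luminescence after detection reagent addition reported growth.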
Pf growth 48h: inhibits P. falciparum growth in the first generation, 48 h; Potency, µM (highest dose often 28.7 µM), inactives show at the highest dose activity change, negative = inhibition, hits mostly inhibitors; hit rate 5.9% among 310,000; P. falciparum luciferase growth in erythrocytes, 48 h; AID 504832; further: potency means the concentration at half of the fitted maximal effect; on the % scale 0 is the no-effect control and ±100 the full control effect
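Luminescence readout; reporter = integrated firefly luciferase in P. falciparum. RBC culture at 2% hematocrit, 0.1% parasitemia final, 37 C/5% CO2; decreased signal taken as growth inhibition.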
Shiga toxin inh: blocks Shiga toxin action in Vero cells. Vero cells, Shiga toxin protein synthesis inhibition reporter. inhibition, % at 38.7 µM. hit rate 9.2% among 290,000; in the data active means inhibition mostly above about 28%, no sharp cut-off; inactive means mostly below about 43%; further: 0% is about no effect
An asterisk follows results filed as active; i = inactive; ? = inconclusive; nt = not tested or not shown; [ ] = dose if it differs, or a comment. Unless noted, the call rests on the fitted dose curve; in most records, active means well fitted inhibition curve with a large enough effect; inconclusive means small, poorly fitted or top-dose-only effect, or another doubt; inactive means no such curve, though single readings can be large or run the other way.

SMILES | NS1 inh | Cycloheximide cs | Pf growth 96h | Pf growth 48h | Shiga toxin inh
CC(Sc1nnc(-c2ccc(Cl)cc2)n1N)C(=O)NCC1CCCO1 (configuration not stated) | nt | nt | 7% | 6% | nt
COc1ccc(C2c3ccc(O)cc3Oc3ncn(CC(C)C)c(=N)c32)cc1 (configuration not stated) | 1% | -2 | -2% | 5.2µM* | 20
Cc1ccc2[nH]c(=O)c(CN(CCCO)C(C)c3nnnn3Cc3ccco3)cc2c1 (configuration not stated) | -4% | -2 | -10% | 2.3µM* | -7
Cc1ccc2cc(NC(=O)c3ccccc3C)ccc2n1 | -5% | 34* | 150% | 6%[0.00184 µM] | 81*
O=C1O/C(=C\c2ccccc2)c2ccccc21 | 0% | 31* | ? | 21% | 45*
Nc1nc(Br)c2c(F)cccc2c1-c1ccccc1 | -6% | 7 | -11% | -6% | -15
CC(C)CN(Cc1cc(=O)oc2cc(-c3ccccc3)c(O)cc12)CC(C)C | 22% | 2 | ? | 0.33µM* | 16
O=S(=O)(NC1CC1)c1ccc(S(=O)(=O)N(Cc2ccccn2)C2CC2)cc1 | ? | 8 | 0% | ? | 2
COc1ccc(/C=N/NC(=O)c2nonc2N)cc1OC | 2% | 34* | 23% | 17% | 80*
Cc1ccc(-c2nc(N/N=C/c3ccccc3[N+](=O)[O-])c3ccccc3n2)cc1 | -3% | 35 | 89% | 140% | 9
O=C(c1cccc(Cl)c1)C1CCCN(S(=O)(=O)c2ccccc2)C1 (configuration not stated) | -8% | -3 | -6% | ? | -18
Cc1cc(/C=C(\C#N)c2nc3ccccc3[nH]2)c(C)n1C | 17% | 23* | -99% | -22% | 67*
COCCCNC(=S)N1CCN(c2nc(-c3ccc(F)cc3)cs2)CC1 | -55% | 9 | ? | ? | nt
CCOC(=O)c1[nH]c(C)c(C(=O)NCc2ccco2)c1C | 3% | 0 | 3% | 17% | -12
CCOC(=O)Cc1csc(NC(=O)Nc2cccc(Cl)c2)n1 | 2% | 8.9* | -27% | 12% | 26
COC(=O)CSc1ccc(S(=O)(=O)N2CCOCC2)cc1[N+](=O)[O-] | -6% | -1 | 10µM* | 20% | -12
CCOCC(=O)Nc1ccc(Br)c(C)c1 | 2% | 32* | 6% | 37% | 76*
COc1cc(/C=C/C(=O)c2ccc3c(c2)OCO3)cc(Cl)c1O | -48% | 8 | ? | -23% | 25
COC(=O)c1cnn(-c2ccccc2)c1C(OC)OC | 0% | 1 | -13% | 1% | 19
O=C(N1CCOCC1)N1CCC(n2nnc3ccccc32)CC1 | 4% | 2 | 13% | -2% | 124
CCCCNC(=O)COC(=O)c1ccc(N(C)C)cc1 | nt | 11 | -10% | i | 17
Oc1ccc(Cl)cc1-c1cc(C(F)(F)C(F)F)nc(-c2ccccc2)n1 | -1% | 5 | nt | 1.3µM* | -10
Cn1cc(C2N3CC4(C)CN2CC(C)(C3)C4=O)c2ccccc21 (configuration not stated) | -5% | 1 | 21% | 18% | -6
Cn1cccc1C(C(=O)NC1CCCCC1)N(C(=O)Cc1cccs1)c1ccc2c(c1)OCO2 (configuration not stated) | -3% | -3 | ? | ? | 15
COc1ccc2nc(S(=O)Cc3ncc(C)c(OC)c3C)[nH]c2c1 (configuration not stated) | -7% | 8 | 3.3µM* | 12µM* | 14
SMILES | NS1 inh | Cycloheximide cs | Pf growth 96h | Pf growth 48h | Shiga toxin inh
O=c1c2cnn(-c3ccc(F)cc3)c2ncn1Cc1ccc(F)cc1 | 7% | -2 | ? | 9% | -2
CCOC(=O)C1CCCN(C(=S)Nc2ccc(C)cc2C)C1 (configuration not stated) | -3% | -1 | nt | 11% | -21
Cc1occc1-c1nnc(SCC(=O)N2CCCCC2C)o1 (configuration not stated) | nt | nt | 5% | 9% | nt
O=C1Nc2cc(C(=O)NCCCN3CCOCC3)ccc2S/C1=C/c1cccc(Cl)c1 | 2% | -10 | 3% | ? | 8
COc1ccccc1N=Nc1c(C)n[nH]c1C | -7% | -7 | -8% | 10% | 6
N#Cc1cc(-c2ccccc2)nc(NN)n1 | 3% | 2 | 10µM* | ? | 13
O=C(NC(CC(=O)N1CCN(c2ccc([N+](=O)[O-])cc2)CC1)c1ccccc1)c1ccccc1Cl (configuration not stated) | 14% | -4 | 12µM* | ? | 18
Cc1ccc(/C=C/c2nc3ccccc3[nH]2)o1 | nt | 40* | ? | 115% | 51*
COc1cccc(Nc2nc3ccccc3n3cnnc23)c1 | -9% | 15* | ? | nt | 66
CCN1C(=O)c2cccc3c(NC(=O)c4ccc(OC)c(OC)c4)ccc1c23 | -7% | -5 | ? | ? | 7
CN1C(=O)C(=Cc2ccccc2OCCOc2ccc([N+](=O)[O-])cc2)C(=O)N(C)C1=O | nt | 21 | 12µM* | 4% | 22
CCOc1ccc(S(=O)(=O)N(C)c2ccc(OCC(=O)Nc3ccccc3F)cc2)cc1 | nt | nt | ? | -3% | nt
O=C(/C=C\Nc1ccc2c(c1)OCO2)c1ccc2c(c1)OCO2 | -5% | 29* | 24% | 106% | 95*
Cc1nc(-c2ccc([N+](=O)[O-])cc2)nc2[nH]ccc(=O)c12 | -2% | 30* | 1% | 221% | 36
COc1ccc(NC(=O)CN(C)C(=O)c2cn(-c3ccccc3)nc2-c2ccc(F)cc2)cc1 | nt | nt | ? | 12µM* | nt
O=[N+]([O-])c1ccc(Cc2nnc(-c3ccc(F)cc3)o2)cc1 | nt | 33* | 29% | 114% | 75*
CCOc1ncccc1C(=O)OCC(=O)Nc1cccc(C(C)=O)c1 | -6% | 4 | nt | 28% | -11
C=CCn1c(=N)c(C(=O)OCC)cc2c(=O)n3cc(C)ccc3nc21 | 8% | 11 | -17% | 13% | -5
O=S(=O)(Nc1nc2ccc(Cl)cc2s1)c1cccs1 | 0% | 5 | 5% | 4% | 17
COc1cccc(C(=O)Nc2cc3c(cc2N2CCOCC2)n(C)c(=O)n3C)c1 | ? | -7 | ? | -7% | 11
COc1ccc(NC(=O)C2C3C=CC4(O3)C2C(=O)N(CCCN2CCCCC2)C4C(=O)NC2CCCC(C)C2C)cc1 (configuration not stated) | -19% | -1 | -9% | -14% | 3
Cc1cc([N+](=O)[O-])ccc1NC(=O)c1cc2ccccc2o1 | 3% | 30* | 9% | 107% | 168*
CC1CCCC(NC(=O)COC(=O)Cc2ccsc2)C1C (configuration not stated) | -4% | 2 | nt | 16% | -16
Cc1ccn2c(C(=O)N/N=C\c3cccs3)c(C)nc2c1 | -7% | 16* | ? | 6% | 43
Cc1cccn2c(=O)c3cc(C(=O)NCCc4ccccc4)c(=N)n(Cc4ccco4)c3nc12 | 18% | -4 | ? | 1.5µM* | -14
Cn1nnnc1SCc1nnc(-c2ccc(Cl)cc2)o1 | 2% | 29* | nt | 26% | 56*

Compound activity deposited in PubChem BioAssay by National Center for Advancing Translational Sciences (NCATS).
